Screening results as filed in PubChem.
Rows were chosen to be rich in hits. Some 2.2% of all compounds tested hit in one or more screens of this group.
Statin myotox sup – suppressors of simvastatin-induced myotoxicity in C2C12 myotubes. ATP luminescence, 48 h; scaled: DMSO 0, geranylgeraniol control 100. rescue of ATP level, % at 7.49 µM. hit rate 0.78% among 330,000;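 active = mean ATP rescue above about 67%, or every replicate alone reaching that limit, limit read from the data, passing the limit was not always enough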;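 note: myotubes were challenged with 10 µM simvastatin during compound exposure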
miR-122 sensor – miR-122 inhibition in Huh7 cells | Huh7 miR-122 Renilla luciferase sensor, 48 h; neutral wells = 0, positive control = 100 | activation (reporter increase), % at 12.5 µM | hit rate 0.3% among 340,000;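 active = mean replicate activation score at least 90 and every replicate individually at or above 90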;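 note: higher luciferase means less miR-122 activity so hits act as miR-122 inhibitors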
PGC1a acetyl inh – PGC1a acetylation modulation, inhibitor mode. U2OS PGC1a acetylation, AlphaScreen anti-acetyl-lysine; with virally co-expressed GCN5 acetyltransferase. inhibition, % at 15.6 µM. hit rate 0.17% among 350,000;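 active = every replicate shows inhibition of at least 40%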;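 note: 0% = neutral control wells and 100% = positive control wells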
DENV2 CPE rescue – inhibitors of DENV2 cytopathic effect | CPE inhibition, % at 9.99 µM | hit rate 1.7% among 350,000 | DENV2-infected cells, cytopathic effect rescue, plate reader; in the data active = CPE inhibition above about 20%, passing the limit was not always enough; tested in BHK-21 cells;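 note: 0% = median of neutral control wells and 100% = median of positive control wells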
PvdQ acylase – blocks Pseudomonas aeruginosa PvdQ acylase activity; inhibition, % at 10 µM; purified PvdQ acylase, fluorescence plate reader; hit rate 0.063% among 340,000; in the data active = inhibition above about 30%, passing the limit was not always enough;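 note: 0% = vehicle neutral wells and 100% = reference inhibitor wells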
Starred values were filed as active, the others as inactive; u = inconclusive; x = not tested or not shown; ! = not active in a repeat; [ ] = dose if it differs, or a comment.

SMILES | Statin myotox sup | miR-122 sensor | PGC1a acetyl inh | DENV2 CPE rescue | PvdQ acylase
CO[C@@H]1CN(C)C(=O)c2ccc(NC(=O)Nc3c(C)noc3C)cc2OC[C@@H](C)NC[C@@H]1C | -27 | x | -4 | -4 | x
C[C@H](CO)N1C[C@H](C)[C@@H](CN(C)C(=O)Nc2ccccc2)Oc2ccc(NC(=O)Nc3ccc(F)cc3)cc2C1=O | -1 | -2[16.7 µM] | -5 | -9 | x
CCOc1ccc(-n2c(SCC(N)=O)nnc2-c2cccnc2)cc1 | x | x | x | 23* | -18
C[C@@H]1CN([C@@H](C)CO)C(=O)c2cccc(N(C)C)c2O[C@@H]1CN(C)Cc1ccc(C(=O)Nc2ccccc2N)cc1 | 35 | 109*[16.7 µM] | -10 | -1 | x
CCOC(=O)C(Cc1ccccc1)C(=O)Nc1nccs1 (centres undefined) | 99* | -5 | -3 | x | -5
Cc1ccc(S(=O)(=O)N(C)C[C@@H]2Oc3ccc(NC(=O)Nc4c(C)noc4C)cc3C(=O)N([C@H](C)CO)C[C@H]2C)cc1 | -12 | -3[16.7 µM] | 3 | -12 | x
C[C@@H](NC(=O)C[C@@H]1CC[C@H]2[C@@H](COC[C@@H](O)CN2C(=O)Nc2cc(Cl)cc(Cl)c2)O1)c1ccccc1 | 10 | -2[16.7 µM] | -10 | 2 | x
[O-]/C(=C(\C(=S)NCCN1CCOCC1)[n+]1ccccc1)c1ccc(Cl)s1 | -7 | 1 | 2 | 1 | 1
COCCNC(=O)CN(C(=O)CCC(=O)Nc1nccs1)c1ccccc1OC | 109* | -1 | -1 | x | -3
Cc1noc(C)c1S(=O)(=O)Nc1ccc2c(c1)C(=O)N([C@@H](C)CO)C[C@H](C)[C@@H](CN(C)S(=O)(=O)c1ccc(F)cc1)OCCCC[C@H](C)O2 | x | 8[16.7 µM] | 4 | 0 | x
CCOC(=O)c1cc(=O)n(Cc2ccccc2C)c2ccccc12 | 103* | -2 | -11 | -6 | -11
COc1ccc(CN2[C@H](CO)[C@H]3c4ccccc4N(C(=O)Nc4ccc(F)cc4)C[C@H]32)cc1 | -39 | -7[16.7 µM] | 0 | 22* | x
COc1ccc(-c2cn(CC[C@@H]3CC[C@H](NC(=O)Nc4ccc(F)cc4)[C@@H](CO)O3)nn2)cc1 | x | x | x | 50* | x
C[C@@H]1CCCCO[C@@H](CN(C)Cc2ccc3c(c2)OCO3)[C@H](C)CN([C@@H](C)CO)C(=O)c2cc(NS(=O)(=O)c3cccs3)ccc2O1 | x | -5[16.7 µM] | 7 | 112*! | x
COc1ccc(NC(=O)N2C[C@H](O)COC[C@@H]3O[C@H](CC(=O)NC4Cc5ccccc5C4)CC[C@H]32)cc1 | -1 | 3[16.7 µM] | -9 | 3 | x
CN(C)C(=O)c1ccc(-c2ccccc2[C@H]2[C@H](C#N)N(C(=O)C3CCCCC3)[C@H]2CO)cc1 | x | x | 5 | 28* | x
CCCNC(=O)Nc1ccc2c(c1)C(=O)N(C)C[C@@H](OC)[C@H](C)CN[C@@H](C)CO2 | 3 | x | 5 | -10 | x
O=C1c2ccccc2-c2onc3ccc(Oc4ccccc4)c1c23 | 100* | -11 | -39 | x | 6
C[C@@H]1CN([C@H](C)CO)C(=O)c2cc(-c3ccc(F)cc3)cnc2O[C@@H]1CN(C)C(=O)c1ccncc1 | 11 | -4[16.7 µM] | -6 | x | x
CC(C)(C)c1ccc(Cn2nnc3c(=O)[nH]c(C4CCN(C(=O)Cc5cccs5)CC4)nc32)cc1 | 112* | -2 | -18 | x | -15
C[C@H]1CN([C@@H](C)CO)C(=O)c2cccc(NS(=O)(=O)c3ccc(F)cc3)c2O[C@H]1CN(C)Cc1ccc(C(=O)Nc2ccccc2N)cc1 | x | x | -7 | 22* | x
O=S(=O)(NCC1CCN(S(=O)(=O)c2ccccc2)CC1)c1ccccc1 | 137* | 28 | -7 | x | -7
C/C(=N\NC(=O)c1ccccc1)c1ccc2c(c1)OCO2 | -1 | -7 | -11 | x | -14
O=C(C[C@@H]1C=C[C@@H](NS(=O)(=O)c2ccccc2)[C@H](CO)O1)N1CCC(Cc2ccccc2)CC1 | x | x | 8 | u | x
CCN1CCN(CC(O)COC(C)C)CC1 (centres undefined) | 8 | -6 | 5 | x | -17
SMILES | Statin myotox sup | miR-122 sensor | PGC1a acetyl inh | DENV2 CPE rescue | PvdQ acylase
N#Cc1ccc(-c2ccc(OCC(=O)NN=Cc3ccncc3)cc2)cc1 | x | x | x | 30* | -8
CN1CCN(C(=O)[C@H]2[C@H](CO)[C@H]3Cn4c(ccc(-c5cncnc5)c4=O)[C@H]3N2CC2CCCC2)CC1 | 4 | 3[16.7 µM] | x | 5 | x
COc1ccc(-c2ccc(C3[C@H]4CNC[C@@H]3N4C(=O)Nc3ccc4c(c3)OCO4)cc2)cc1 (some centres undefined) | x | x | x | 25*! | x
CC=Cc1ccc2n(c1=O)C[C@@H]1[C@@H](CO)[C@H](C(=O)NC3Cc4ccccc4C3)N(CC3CCCC3)[C@H]21 (mixture of isomers) | x | x | -1 | 12 | x
COCC(=O)Nc1ccc2c(c1)C(=O)N(C)C[C@@H](OC)[C@@H](C)CN(C(=O)NC(C)C)[C@@H](C)CO2 | -9 | 12[16.7 µM] | 6 | 4 | x
C[C@@H]1CN([C@H](C)CO)C(=O)Cc2cc(NC(=O)Cc3ccccc3)ccc2O[C@@H]1CN(C)S(=O)(=O)c1ccc(Cl)cc1 | 10 | -5[16.7 µM] | -3 | 2 | x
NCCCNc1nc(N)c([N+](=O)[O-])c(NC2CCCCC2)n1 | 105* | x | x | -1 | -2
COc1ccc(CN(C)C[C@@H]2Oc3ccc(NS(C)(=O)=O)cc3C(=O)N([C@@H](C)CO)C[C@H]2C)cc1 | 0 | -4[16.7 µM] | 1 | 10 | x
CCCC#Cc1ccc2c(c1)O[C@H](CN(C)CC1CC1)[C@H](C)CN([C@@H](C)CO)S2(=O)=O | -34 | 24[16.7 µM] | -13 | 1 | x
C[C@H](CO)N1C[C@H](C)[C@@H](CN(C)CC2CCCCC2)OCCCC[C@H](C)Oc2ccc(NC(=O)Cc3ccccc3)cc2C1=O | x | 7[16.7 µM] | -21 | -3 | x
C[C@@H]1CN([C@@H](C)CO)C(=O)c2cccc(NC(=O)Nc3ccccc3)c2O[C@@H]1CN(C)Cc1ccc(C(=O)Nc2ccccc2N)cc1 | -115 | 140*[16.7 µM] | -2 | 4 | x
O=C(C1CC1)N1CC(=O)N2[C@H](CO)[C@@H](c3ccc(C#CCc4ccccc4)cc3)[C@@H]2C1 | x | x | -9 | -1 | x
CCCCOc1ccccc1C1CC(=O)NC2=C1C(=O)CCC2 (centres undefined) | x | 109* | 1 | x | -7
CCC(=O)N[C@@H]1C=C[C@@H](CC(=O)OC)O[C@@H]1CO | -7 | -12[16.7 µM] | -9 | -5 | x
COc1ccc(C2CC(=O)C(C=NCCN3CCOCC3)=C(O)C2)cc1 (centres undefined) | 126* | 4 | 4 | x | -2
C[C@@H]1CCCCO[C@H](CN(C)C(=O)Nc2ccc3c(c2)OCO3)[C@H](C)CN([C@H](C)CO)C(=O)c2cc(NC(=O)NC3CCCCC3)ccc2O1 | x | -13[16.7 µM] | -16 | 41* | x
O=c1c2ccccc2nc2c3ccccc3c(NCCO)nn12 | -2 | 3 | -7 | 73* | -16
CN(C(=O)COC(=O)c1ccc2c(c1)OCO2)C1CCCCC1 | 1 | 0 | -11 | -3 | -11
Cc1ccsc1C1Nc2ccc3ncccc3c2C2=C1C(=O)CC(C)(C)C2 (centres undefined) | 32 | 95* | -14 | x | 9
C/C(NC(=O)c1ccccc1F)=C1\C(=O)C[C@@H]2[C@H]1C2(C)C | 12 | -1 | 0 | x | 0
CCCC(=O)N1CC2(CCN(C(C)=O)CC2)c2c(n(C)c3cc(OC)ccc23)[C@@H]1CO | x | x | -2 | -1 | x
CCNC(=O)[C@H]1[C@H](CO)[C@H]2Cn3c(ccc(-c4ccccc4)c3=O)[C@@H]1N2C(=O)CC1CC1 | x | x | 11 | -6 | x
COCCNC(=O)C[C@H]1C=C[C@H](NC(=O)NC2CCCCC2)[C@H](CO)O1 | -7 | 21[16.7 µM] | -1 | -10 | x
C[C@H](CO)N1C[C@H](C)[C@@H](CN(C)C(=O)c2ccccc2)OCCCC[C@H](C)Oc2ccc(NC(=O)Nc3ccc(F)cc3)cc2C1=O | x | -6[16.7 µM] | 0 | 15 | x
Cc1cc(C)nc(NS(=O)(=O)c2ccc(NC(=O)Nc3ccccc3)cc2)n1 | x | 46 | 97* | 12 | -17
